Holding throughout (experiment): NCI-60 one-dose screen, 48 h (100 = growth as untreated, 0 = no growth, -100 = all killed)
For one assay, the system named is HCT-15 colon. The settings on record: 10 µM unless noted.
A further assay concerns HT29 colon. The settings on record: 10 µM unless noted.
A further assay deals with SNB-75 CNS. The settings on record: 10 µM unless noted.
For a further assay, the system named is SNB-19 CNS. The settings on record: 10 µM unless noted.
In the next assay the test system is U251 CNS. The settings on record: 10 µM unless noted.
Another assay has as its system PC-3 prostate. The settings on record: 10 µM unless noted.
The next assay concerns SK-MEL-5 melanoma. The settings on record: 10 µM unless noted.
For another assay, the system named is UACC-62 melanoma. The settings on record: 10 µM unless noted.
The subject of a further assay is LOX IMVI melanoma. The settings on record: 10 µM.
The test system of a further assay is SK-MEL-28 melanoma. The settings on record: 10 µM unless noted.
The next assay relates to EKVX NSCLC. The settings on record: 10 µM unless noted.
The test system of another assay is SN12C renal. The settings on record: 10 µM unless noted.
The test system of another assay is UO-31 renal. The settings on record: 10 µM unless noted.
Another assay concerns TK-10 renal. The settings on record: 10 µM unless noted.
The next assay relates to ACHN renal. The settings on record: 10 µM unless noted.
Another assay concerns CAKI-1 renal. The settings on record: 10 µM unless noted.
The test system of the next assay is A498 renal. The settings on record: 10 µM unless noted.
The next assay concerns MOLT-4 leukemia. The settings on record: 10 µM unless noted.
The test system of the next assay is CCRF-CEM leukemia. The settings on record: 10 µM unless noted.
The next assay relates to SK-MEL-2 melanoma. The settings on record: 10 µM unless noted.

Molecules are shown by their SMILES. About 83,000 compounds went through this panel and 20% of them were active in at least one assay; those are over-represented in the sample as a whole.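 Plates (96-well) were seeded with cells, treated with compound at one concentration, and incubated for 48 hours before percent growth was determined.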 A number with no mark means an inactive call. Activity calls are given as the source filed them. Rule for the calls: active = growth percent below 10; inactive = the rest.

Consider `O=C(O)Cc1cccc2ccccc12`, for which the growth in the assay with HCT-15 colon was 102%; in the assay on HT29 colon, 105%; in the assay with SNB-75 CNS it was 82.2%; with SNB-19 CNS it was 116%; in the assay on U251 CNS it was 95.1%; in the assay with PC-3 prostate, 106%. The growth is 118% with SK-MEL-5 melanoma; 110% in the assay with UACC-62 melanoma; 97% with LOX IMVI melanoma; 121% in the assay on SK-MEL-28 melanoma; 101% in the assay with EKVX NSCLC; 121% in the assay on SN12C renal. Besides, the growth with UO-31 renal is 93.6%; in the assay on TK-10 renal, 102%; with ACHN renal it was 103%; in the assay with CAKI-1 renal it was 94.6%; in the assay on A498 renal, 106%; in the assay with MOLT-4 leukemia it was 9.03% (active).

Regarding `N#CCCN1C(=O)CCC1C(=O)O` (configuration not stated), the growth in the assay on HCT-15 colon is 97.8%; with HT29 colon, 89.8%; in the assay on SNB-75 CNS it was 103%; with SNB-19 CNS, 101%; with U251 CNS it was 101%; with PC-3 prostate it was 90.9%. The growth was 110% with SK-MEL-5 melanoma; 105% with UACC-62 melanoma; 120% in the assay with LOX IMVI melanoma; 124% with SK-MEL-28 melanoma; 112% with EKVX NSCLC; 106% in the assay on SN12C renal. Further, the growth in the assay on UO-31 renal was 101%; in the assay on TK-10 renal, 103%; with ACHN renal, 101%; with CAKI-1 renal, 102%; in the assay with A498 renal, 98.9%; with CCRF-CEM leukemia it was 108%. Further, the growth in the assay on MOLT-4 leukemia was -26.9% (active).

For `C1Cc2onc(-c3noc4c3CCC4)c2C1`, the growth with HCT-15 colon is 105%; in the assay on HT29 colon it was 104%; in the assay on SNB-75 CNS, 116%; in the assay on SNB-19 CNS, 98.8%; with U251 CNS, 106%; in the assay on PC-3 prostate, 103%. The growth with SK-MEL-5 melanoma is 102%; in the assay with UACC-62 melanoma, 96.5%; in the assay on SK-MEL-28 melanoma, 111%; in the assay on SK-MEL-2 melanoma it was 124%; in the assay with EKVX NSCLC, 104%; in the assay on SN12C renal it was 96.2%. The growth in the assay on UO-31 renal is 87.9%; in the assay on TK-10 renal it was 105%; in the assay on ACHN renal, 114%; in the assay on CAKI-1 renal, 94.5%; with A498 renal it was 136%; in the assay on CCRF-CEM leukemia it was 101%. Besides, in the assay on MOLT-4 leukemia, the growth is 110%.

For the compound `O=C(O)C1CSC(c2ccccc2)N1` (configuration not stated), the growth with HCT-15 colon is 90.5%; in the assay on HT29 colon, 91.7%; in the assay with SNB-75 CNS, 96.7%; with SNB-19 CNS, 96.5%; with U251 CNS it was 105%; in the assay on PC-3 prostate it was 92.6%. Further, the growth in the assay on SK-MEL-5 melanoma was 101%; with UACC-62 melanoma, 93%; in the assay with LOX IMVI melanoma, 102%; with SK-MEL-2 melanoma it was 89.2%; with EKVX NSCLC it was 99.1%; in the assay with SN12C renal, 93.2%. The growth in the assay on UO-31 renal is 91.6%; with TK-10 renal it was 95.6%; in the assay on ACHN renal it was 94.4%; with CAKI-1 renal, 105%; in the assay on A498 renal, 81%; in the assay with CCRF-CEM leukemia, 121%. In addition, the growth with MOLT-4 leukemia was 115%.

Take `CC1CCC(C(C)(C)[N+](C)(C)C)CC1` (configuration not stated): the growth is 98.1% in the assay with HCT-15 colon; 97.8% with HT29 colon; 89% in the assay on SNB-75 CNS; 101% in the assay with SNB-19 CNS; 96.6% with U251 CNS; 96.9% in the assay with PC-3 prostate. The growth was 103% in the assay on SK-MEL-5 melanoma; 104% in the assay on UACC-62 melanoma; 102% in the assay on LOX IMVI melanoma; 114% in the assay with SK-MEL-2 melanoma; 96.6% in the assay with EKVX NSCLC; 102% in the assay on SN12C renal. In addition, the growth in the assay with UO-31 renal was 94.8%; in the assay with TK-10 renal, 95.6%; in the assay with ACHN renal, 105%; in the assay on CAKI-1 renal, 103%; with A498 renal, 86.8%; with CCRF-CEM leukemia, 98.4%. Moreover, in the assay on MOLT-4 leukemia, the growth was 101%.

For `NC(=O)NCCO`, the growth with HCT-15 colon is 109%; with HT29 colon, 100%; in the assay on SNB-75 CNS, 105%; with SNB-19 CNS, 104%; with U251 CNS it was 92.5%; with PC-3 prostate it was 94.5%. For the same compound, the growth in the assay on SK-MEL-5 melanoma was 98%; with UACC-62 melanoma it was 95.5%; in the assay on LOX IMVI melanoma, 97.7%; in the assay on SK-MEL-2 melanoma it was 108%; in the assay on UO-31 renal, 94.1%; in the assay with TK-10 renal, 96.5%. In addition, the growth with ACHN renal is 107%; in the assay with CAKI-1 renal, 95.2%; in the assay with A498 renal, 77.1%; in the assay on CCRF-CEM leukemia, 85%; with MOLT-4 leukemia it was 96.3%.

For the compound `O=S(Cc1ccccc1)/C(=C/NC(=S)Nc1ccccc1)c1ccccc1` (configuration not stated), the growth in the assay with HCT-15 colon was 106%; in the assay with HT29 colon it was 104%; in the assay with SNB-75 CNS, 80.2%; in the assay with SNB-19 CNS, 110%; with U251 CNS, 100%; in the assay on PC-3 prostate it was 95.4%. Moreover, the growth in the assay with SK-MEL-5 melanoma is 104%; in the assay with UACC-62 melanoma, 103%; with LOX IMVI melanoma, 90.9%; in the assay on SK-MEL-2 melanoma, 104%; with EKVX NSCLC, 102%; with SN12C renal it was 109%. The growth in the assay on UO-31 renal was 81.7%; in the assay with TK-10 renal, 119%; with ACHN renal, 97.2%; in the assay on CAKI-1 renal, 94.8%; with A498 renal, 120%; in the assay with CCRF-CEM leukemia, 102%. The growth in the assay with MOLT-4 leukemia was 103%.

Regarding `COC1C(=O)CCC2(CO2)C1(O)C1(C)OC1CCC(C)C` (configuration not stated), the growth is 56.4% in the assay on HCT-15 colon; 60.3% in the assay on HT29 colon; 77.5% in the assay with SNB-75 CNS; 51.5% in the assay on SNB-19 CNS; 42.3% in the assay on U251 CNS; 74.6% in the assay on PC-3 prostate. In addition, the growth is 64.6% in the assay with SK-MEL-5 melanoma; 70.4% with UACC-62 melanoma; 50.3% in the assay on LOX IMVI melanoma; 78.7% in the assay on SK-MEL-2 melanoma; 76.2% with EKVX NSCLC; 74.9% in the assay on SN12C renal. In addition, the growth with UO-31 renal was 48.7%; in the assay with TK-10 renal, 119%; in the assay on ACHN renal it was 72.1%; in the assay on CAKI-1 renal it was 71.4%; in the assay with CCRF-CEM leukemia it was 70.4%; in the assay on MOLT-4 leukemia it was 94%.

Regarding `CCCCCCCCCCCCCCCCOc1ccccc1NC(=O)CC(C)=O`, the growth is 113% with HCT-15 colon; 97.9% with HT29 colon; 93.2% with SNB-75 CNS; 104% in the assay on SNB-19 CNS; 99.3% with U251 CNS; 75.4% in the assay with PC-3 prostate. For the same compound, the growth in the assay on SK-MEL-5 melanoma is 96.2%; with UACC-62 melanoma it was 78.7%; in the assay with LOX IMVI melanoma, 107%; in the assay with SK-MEL-2 melanoma it was 92.1%; in the assay on EKVX NSCLC it was 89.7%; with SN12C renal, 63.9%. Further, the growth in the assay with UO-31 renal was 25.8%; in the assay with TK-10 renal it was 114%; in the assay with ACHN renal, 98.6%; in the assay on CAKI-1 renal it was 92.5%; with A498 renal, 93.5%; with CCRF-CEM leukemia, 57.1%. In addition, in the assay with MOLT-4 leukemia, the growth is 84.8%.
